Bioassay records (PubChem BioAssay)
Shown are actives, neighbours in structure and some others; about 2.4% of the full set was active somewhere.
TRAIL sens C8: caspase-8 TRAIL sensitization; NB7+C8 cells + TRAIL, ATPlite viability luminescence; inhibition (viability loss, TRAIL sensitization), % at 10 µM; hit rate 1% among 360,000;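 active means compounds causing at least 50% loss of cell viability in the single-dose screen, relative to plate controls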
PPC-1+TRAIL kill: compounds killing PPC-1 cancer cells with TRAIL present (potentiator screen, no TRAIL-free arm); cell killing (% activity), % at 4 µM or 5 µM; hit rate 0.41% among 220,000; PPC-1 cells + TRAIL, ATPLite viability luminescence;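 active means cell killing above 50% in the first pass at 4 µM, then a duplicate retest at 5 µM averaging 50% or more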
STAT3 blocker: reduces IL-6 driven STAT3 reporter signal; U3A cells, IL-6 STAT3-luciferase reporter, luminescence; host cell line lacks STAT1; inhibition, % at 5.5 µM; hit rate 0.89% among 190,000;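 active means inhibition above the mean inhibition across all screened compounds plus 3 SD, cut at about 44% in these data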
HSP90 refold inh: blocks HSP90-mediated luciferase refolding in reticulocyte lysate | inhibition, % at 5.6 µM | hit rate 0.91% among 290,000 | AID 1789 | Rabbit reticulocyte lysate, luciferase refolding luminescence, 3 h;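 active means inhibition above the screen-wide mean plus 3 SD, computed separately per campaign, cut at about 16% in these data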;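 further: inhibitors lower the luminescence because luciferase stays unfolded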
STAT1 inh: STAT1 signaling inhibition | NIH 3T3 STAT1-luciferase reporter, IFN-gamma, luminescence | inhibition, % at 5.5 µM | hit rate 0.35% among 200,000;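 active means inhibition above a set limit, the mean inhibition across all tested compounds plus 3 SD, cut at about 34% in these data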
HSF1 inhib: HSF1 inhibition. AID 2098. activity change, negative = inhibition, % at 7.5 µM (by protocol). hit rate 0.77% among 300,000. NIH3T3-HGL HSE-luciferase, MG132-induced, luminescence 8 h; stronger effect = lower value;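 active means more than half of replicate wells show activity change below -50%, luminescence cut by over half; inconclusive means some wells, but at most half, below -50%; inactive means no replicate well below -50%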;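 further: luciferase reports HSF-1 transcriptional activity via heat shock element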
HSP90 inh confirm: HSP90 inhibition, confirmation assay. shares compounds with HSP90 refold inh. rabbit reticulocyte lysate, luciferase refolding luminescence, 3 h. inhibition, % at 5.9 µM. hit rate 64% among 2,300; in the data active means inhibition above about 18%
luciferase ctr: firefly luciferase inhibition, HSP90 counter-screen; shares compounds with HSP90 refold inh; purified native firefly luciferase, luminescence; inhibition, % at 5.9 µM; hit rate 48% among 2,300; AID 1847;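 active means inhibition above the mean inhibition of all tested sample wells plus 3 SD, cut at about 10% in these data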
Target sequence (P08659 whole entry, looked up): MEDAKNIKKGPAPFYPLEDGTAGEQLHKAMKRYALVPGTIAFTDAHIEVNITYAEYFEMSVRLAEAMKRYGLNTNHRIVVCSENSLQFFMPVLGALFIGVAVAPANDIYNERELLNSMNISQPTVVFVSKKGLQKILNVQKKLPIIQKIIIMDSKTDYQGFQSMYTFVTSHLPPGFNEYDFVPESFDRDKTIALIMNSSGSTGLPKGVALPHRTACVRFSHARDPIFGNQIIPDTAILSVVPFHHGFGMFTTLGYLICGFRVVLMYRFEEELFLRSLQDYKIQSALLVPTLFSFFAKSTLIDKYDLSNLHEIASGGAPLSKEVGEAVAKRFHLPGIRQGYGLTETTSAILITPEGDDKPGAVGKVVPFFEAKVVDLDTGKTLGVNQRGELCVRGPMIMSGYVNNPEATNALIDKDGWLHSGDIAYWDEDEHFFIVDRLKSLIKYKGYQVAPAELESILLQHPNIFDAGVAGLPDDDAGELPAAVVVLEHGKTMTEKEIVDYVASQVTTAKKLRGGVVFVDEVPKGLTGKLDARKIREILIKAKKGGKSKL
A number is an active result.

How did Cn1c(=O)c2ccccc2n(Cc2ccccc2Cl)c1=O do in these assays?
TRAIL sens C8: inactive; HSP90 refold inh: 28; HSF1 inhib: inactive; HSP90 inh confirm: inactive; luciferase ctr: inactive

What do the screens show for `COc1cc(NC(=O)c2ccc(Cl)cc2)c(Cl)cc1NC(=O)c1cccnc1`?
TRAIL sens C8: inactive; HSP90 refold inh: 45; HSF1 inhib: inactive; HSP90 inh confirm: inactive; luciferase ctr: inactive

How did Cc1ccc(-c2onc3ccc(C(=O)O)cc23)cc1 do in these assays?
TRAIL sens C8: inactive; HSP90 refold inh: 72; HSF1 inhib: inactive; HSP90 inh confirm: 61; luciferase ctr: 57

Results for CCn1cnc2cc(NCc3nc4ccccc4n3C)ccc21 ?
TRAIL sens C8: inactive; PPC-1+TRAIL kill: inactive; STAT3 blocker: inactive; HSP90 refold inh: inactive; STAT1 inh: inactive; HSF1 inhib: inactive

How did O=C(c1cc(-c2ccc(Cl)cc2Cl)on1)N1CCCC1 do in these assays?
TRAIL sens C8: 67; HSP90 refold inh: 37; HSF1 inhib: inactive; HSP90 inh confirm: 55; luciferase ctr: 57

What do the screens show for `CCn1c2c(c(=N)c3ccccc31)CCC2`?
TRAIL sens C8: inactive; PPC-1+TRAIL kill: inactive; HSP90 refold inh: inactive; HSF1 inhib: inactive

How did OC1c2c(F)cccc2N=C2CCCCCN21 (stereo not given) do in these assays?
TRAIL sens C8: inactive

What do the screens show for `Cc1ccccc1-n1cnnc1SCC(=O)Nc1cccnc1Cl`?
TRAIL sens C8: inactive; PPC-1+TRAIL kill: inactive; STAT3 blocker: inactive; HSP90 refold inh: inactive; STAT1 inh: inactive; HSF1 inhib: inactive

How did CCCCN1CC(=O)N2[C@@H]3c4cc(OC)ccc4OC[C@@H]3[C@H](C(=O)OCC)[C@]2(C)C1=O do in these assays?
TRAIL sens C8: inactive

Results for CCOC(=O)C1CCN(C(=O)c2sc3nc(-c4ccccc4)cn3c2C)CC1 ?
TRAIL sens C8: inactive; PPC-1+TRAIL kill: inactive; STAT3 blocker: inactive; HSP90 refold inh: inactive; STAT1 inh: inactive; HSF1 inhib: inactive

What do the screens show for `CCOc1ccc(N2C(=O)CC(NCCNc3ccc([N+](=O)[O-])cn3)C2=O)cc1` (stereo not given)?
TRAIL sens C8: inactive; PPC-1+TRAIL kill: inactive; STAT3 blocker: inactive; HSP90 refold inh: 24; STAT1 inh: inactive; HSF1 inhib: inactive; HSP90 inh confirm: inactive; luciferase ctr: inactive

What do the screens show for `COc1ccccc1OCC(=O)Nc1ccncc1`?
TRAIL sens C8: inactive; HSP90 refold inh: inactive; HSF1 inhib: inactive

Results for N#Cc1ccc(C(=O)Nc2nc3ccccc3[nH]2)cc1 ?
TRAIL sens C8: inactive; HSP90 refold inh: inactive; HSF1 inhib: inactive

Results for CC1(C(=O)NCc2cccs2)CCN1C(=O)Cc1ccc(Cl)cc1Cl (stereo not given) ?
TRAIL sens C8: inactive

Results for Cc1oc(-c2ccc3c(c2)OCCO3)cc1C(=O)NCC(=O)O ?
TRAIL sens C8: inactive; STAT3 blocker: inactive; HSP90 refold inh: 90; STAT1 inh: inactive; HSF1 inhib: inactive; HSP90 inh confirm: 95; luciferase ctr: 79

What do the screens show for `O=C(/C=C/c1ccccc1)c1ccc2c(c1)OCCCCO2`?
TRAIL sens C8: inactive; PPC-1+TRAIL kill: inactive; STAT3 blocker: inactive; HSP90 refold inh: 33; STAT1 inh: inactive; HSF1 inhib: inactive; HSP90 inh confirm: 33; luciferase ctr: 29

Results for Cc1cccnc1NC(=O)CN1C(=O)COc2ccc(Cl)cc21 ?
TRAIL sens C8: inactive; HSP90 refold inh: 18; HSF1 inhib: inactive; HSP90 inh confirm: inactive; luciferase ctr: inactive

How did COc1ccc(-c2cn3c(C)c(C(=O)NCCN4CCOCC4)sc3n2)cc1 do in these assays?
TRAIL sens C8: inactive; PPC-1+TRAIL kill: inactive; STAT3 blocker: inactive; HSP90 refold inh: 73; STAT1 inh: inactive; HSF1 inhib: inactive; HSP90 inh confirm: 69; luciferase ctr: inactive

How did CC(=O)N1CCOCC1c1cc(C(=O)Nc2ccccc2)no1 (stereo not given) do in these assays?
TRAIL sens C8: inactive

What do the screens show for `Cc1ccc(C(=O)NCCc2ccccc2)cc1`?
TRAIL sens C8: 64; HSP90 refold inh: 62; HSF1 inhib: inactive; HSP90 inh confirm: 78; luciferase ctr: 74

How did CCOC(=O)c1oc2ccc(S(=O)(=O)N3CCC(C)CC3)cc2c1C do in these assays?
TRAIL sens C8: inactive; PPC-1+TRAIL kill: inactive; STAT3 blocker: inactive; HSP90 refold inh: 21; STAT1 inh: inactive; HSF1 inhib: inactive; HSP90 inh confirm: inactive; luciferase ctr: inactive

How did O=C1Nc2cccc3c2N(CCC3)C2=C1CCC2 do in these assays?
TRAIL sens C8: inactive

What do the screens show for `N#CCCN(Cc1ccccc1)C(C(=O)NC1CCCCC1)c1ccnc2ccccc12` (stereo not given)?
TRAIL sens C8: inactive

What do the screens show for `CCc1nc2c(OCCOc3ccc(F)cc3)cccn2c1N(C=O)Cc1ccc(OC)cc1`?
TRAIL sens C8: inactive

What do the screens show for `O=C(O)c1ccc2noc(-c3ccccc3)c2c1`?
TRAIL sens C8: inactive; PPC-1+TRAIL kill: inactive; STAT3 blocker: inactive; HSP90 refold inh: 41; STAT1 inh: inactive; HSF1 inhib: inactive; HSP90 inh confirm: inactive; luciferase ctr: inactive

How did CC(=O)c1c(C)[nH]c(C(=O)CSc2nnc(-c3ccco3)o2)c1C do in these assays?
TRAIL sens C8: inactive; PPC-1+TRAIL kill: inactive; STAT3 blocker: inactive; HSP90 refold inh: inactive; STAT1 inh: inactive; HSF1 inhib: inactive

What do the screens show for `CC(C)N1CCC(C)(C(=O)Nc2cc(-c3ccccc3)nn2C)C1` (stereo not given)?
TRAIL sens C8: inactive

What do the screens show for `COc1ccc(/C=C2\SC(=S)N(CC3CCCO3)C2=O)cc1` (stereo not given)?
TRAIL sens C8: inactive; PPC-1+TRAIL kill: inactive; HSP90 refold inh: inactive; HSF1 inhib: inactive

Results for CN(C)c1ccc(/C=N/Nc2nc3ccccc3o2)cc1 ?
TRAIL sens C8: inactive; HSP90 refold inh: 45; HSF1 inhib: inactive; HSP90 inh confirm: 63; luciferase ctr: 62

How did CC(=O)N1c2ccccc2Oc2cc3ccccc3cc21 do in these assays?
TRAIL sens C8: inactive; PPC-1+TRAIL kill: inactive; STAT3 blocker: inactive; HSP90 refold inh: 21; STAT1 inh: inactive; HSF1 inhib: inactive; HSP90 inh confirm: 47; luciferase ctr: inactive

Results for CC(=O)COC(=O)c1ccc2noc(-c3ccccc3)c2c1 ?
TRAIL sens C8: inactive; HSP90 refold inh: 20; HSF1 inhib: inactive; HSP90 inh confirm: inactive; luciferase ctr: inactive
